Assay outcomes (PubChem)
KB-3-1 cytotox – KB-3-1 parental cell cytotoxicity; KB-3-1 viability, CellTiter-Glo ATP luminescence, 72 h; Potency, µM (doses to about 46.1 µM), hits mostly cytotoxic; 1.4% of 400,000 active; also: nearly all actives have a fitted effect of over 60% in size
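Parental KB-3-1 adenocarcinoma cells in phenol-red-free DMEM with 10% FBS were pin-treated with compounds at several concentrations, incubated 72 h at 37 °C, and viability read by CellTiter-Glo luminescence; concentration-effect curves were fitted after normalization.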
SW480 rerep – induces DNA re-replication in SW480 colon adenocarcinoma cells | SW480 DNA re-replication, Hoechst DNA content imaging, 48 h | 1.8% of 340,000 active | Potency, µM (series often up to 46.1 µM), hits mostly activators; also: nearly all actives have a fitted effect of over 55% in size
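250 cells/well; 23 nL cpd via pin tool; 48 hr, 37 C, 5% CO2; Hoechst 40 min; imager read of total nuclear intensity, ex 405/em 500-530 nm.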
MCF10A rereplic – induces DNA re-replication in MCF 10a normal breast cells; MCF 10A DNA re-replication, Hoechst nuclear intensity, 48 h; Potency, µM (top dose mostly 46.1 µM), actives largely listed as activators; 2.9% of 350,000 active; also: nearly all actives have a fitted effect of over 50% in size
KB-V1 MDR tox – kills drug-selected multidrug resistant KB-V1 cells | KB-V1 MDR cells viability, CellTiter-Glo, 72 h | AID 1347076 | Potency, µM (series often up to 46.1 µM), most hits filed as cytotoxic | 3.4% of 400,000 active; also: nearly all actives have a fitted effect of over 60% in size
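Readout: CellTiter-Glo luminescence, 10 min after addition. Cells: KB-V1 MDR subline, 72 h at 37 degrees C with compound. Analysis: corrected, normalized data fitted to concentration-effect curves.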
ELG1 repair inh – inhibitors of ELG1-dependent DNA repair in HEK293T cells; 2.3% of 330,000 active; Potency, µM (titrated, usually from 46.1 µM), most hits filed as inhibitors; AID 504467; HEK293T ELG1-luciferase reporter, luminescence, 16 h; DNA damage induced by 5-fluorouridine; also: nearly all actives have a fitted effect of over 55% in size
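HEK293T cells expressing luciferase-tagged ELG1 (2,000/well) received 5-Fluorouridine plus compound or DMSO for 16 hr at 37 °C. Luciferase was read by ONE-Glo luminescence after 30 min at room temperature.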
ELG1 FLuc counter – luciferase inhibition in cell-free luciferin readout for ELG1 hits | shares compounds with ELG1 repair inh | AID 624247 | 3% of 350 active | cell-free firefly luciferase luminescence counter-screen, ViewLux | Potency, µM (top dose mostly 46.1 µM), hits mostly inhibitors
ELG1 Luc conf – confirmation of human ELG1-dependent DNA repair inhibitors. shares compounds with ELG1 repair inh. HEK293T ELG1-luciferase levels, luminescence; cells co-treated with 5-fluorouridine. Potency, µM (top dose mostly 46.1 µM), actives largely listed as inhibitors. 68% of 670 active; also: nearly all actives have a fitted effect of over 55% in size
ELG1 MMS Luc – inhibits ELG1-dependent repair under MMS stimulation in HEK293T cells | shares compounds with ELG1 repair inh | HEK293T luciferase-tagged ELG1 level, MMS stimulated | Potency, µM (doses to about 46.1 µM), actives largely listed as inhibitors | 53% of 670 active | AID 624249; also: nearly all actives have a fitted effect of over 60% in size
ELG1 5FU viab – confirmation of ELG1 repair inhibitors: viability with 5FU. shares compounds with ELG1 repair inh. cell viability with 5-FU, ELG1-dependent repair. Potency, µM (titrated, usually from 46.1 µM), usual class: cytotoxic. 670 tested, under 10 active. AID 624250;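 also: ELG1-luc HEK293T cells cotreated with 5-fluorouridine at 10 µM final; viability measured 16 h after compound addition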
ELG1 MMS viab – confirmation of ELG1 repair inhibitors: viability with MMS; shares compounds with ELG1 repair inh; Cell viability with MMS, ELG1-dependent DNA repair; Potency, µM (series often up to 46.1 µM), actives largely listed as cytotoxic; 33% of 670 active; AID 624251;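 also: ELG1-luc HEK293T cells co-treated with 10 µM MMS; viability read 16 h after compound addition; nearly all actives have a fitted effect of over 60% in size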
Cell viab unstim – unstimulated viability counter-screen for ELG1 repair hits. shares compounds with ELG1 repair inh. cell viability counter-screen, unstimulated, luminescence. Potency, µM (highest dose often 45.9 µM), hits mostly cytotoxic. 8% of 900 active;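 also: compound exposure lasted 16 hours before reading; nearly all actives have a fitted effect of over 55% in size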
FLuc biochem – counter-screen for ELG1 repair inhibitors: firefly luciferase inhibition; shares compounds with ELG1 repair inh; purified firefly luciferase, luminescence counter-screen; Potency, µM (top dose mostly 57.5 µM), most hits filed as inhibitors; 10% of 350 active; AID 624253
Large screens that a line does not name were inactive (follow-up assays come after a bar, where shown). The list is not random: actives were taken first. Their share in the collection is about 8.1%. Calls follow the shape of the dose curve; as a rule, active = well fitted curve in the direction sought with a large enough effect; inconclusive = small, poorly fitted or top-dose-only effect, or another doubt; inactive = no such curve, though single readings can be large; an effect the other way counts as inactive or inconclusive.

CC1CCN(CCCCOc2ccc(Br)cc2)CC1	MCF10A rereplic inconclusive
O=C(CSc1nc2ccc(NC(=O)CSc3nnnn3Cc3ccccc3)cc2s1)Nc1ccccc1	MCF10A rereplic inconclusive, ELG1 repair inh 4.61µM | ELG1 Luc conf inconclusive | ELG1 MMS Luc 7.91µM | ELG1 5FU viab inactive | ELG1 MMS viab 12.5µM | Cell viab unstim inconclusive
CC1Cc2cc(-c3csc(NC(=O)Cc4ccccc4)n3)ccc2N1S(C)(=O)=O (configuration not stated)	KB-3-1 cytotox 21µM, KB-V1 MDR tox 3.3µM, ELG1 repair inh 7.3µM | ELG1 FLuc counter inconclusive | ELG1 Luc conf 13µM | ELG1 MMS Luc 5.6µM | ELG1 5FU viab inconclusive | ELG1 MMS viab inconclusive | Cell viab unstim 16µM | FLuc biochem inactive
COCCn1c(C(C)C)nc2oc3ccccc3c(=O)c2c1=O	ELG1 repair inh 1.4µM | ELG1 Luc conf inactive | ELG1 MMS Luc inactive | ELG1 5FU viab inactive | ELG1 MMS viab inactive | Cell viab unstim inactive
CCn1c(=O)c(C(=O)NCCc2ccc(OC)c(OC)c2)c(O)c2ccccc21	MCF10A rereplic inconclusive
CCOC(=O)CCSc1nc(N2CCOCC2)c2c(c1C#N)CC(C)(C)OC2	ELG1 repair inh 1µM | ELG1 FLuc counter inactive | ELG1 Luc conf 4.5µM | ELG1 MMS Luc inactive | ELG1 5FU viab inconclusive | ELG1 MMS viab inactive | Cell viab unstim inactive | FLuc biochem inactive
Cc1cccc(NC(=O)CSc2nc3ccccc3o2)c1	ELG1 repair inh inconclusive | ELG1 FLuc counter inactive | Cell viab unstim inactive | FLuc biochem inactive
COc1ccc(C2CC(c3c(O)cc(C)oc3=O)=NCCS2)c(OC)c1 (configuration not stated)	KB-3-1 cytotox 0.29µM, SW480 rerep inconclusive, MCF10A rereplic 1.1µM, KB-V1 MDR tox 0.37µM, ELG1 repair inh inconclusive | Cell viab unstim inactive
O=C(CSc1nc2ccccc2o1)Nc1ccccc1N1CCCCCC1	KB-3-1 cytotox inconclusive, MCF10A rereplic inconclusive | ELG1 FLuc counter inactive | Cell viab unstim inactive | FLuc biochem inactive
O=C(Cc1ccc(S(=O)(=O)N2CCOCC2)s1)NCCc1ccc(F)cc1	none
COc1ccc2cc3c(N)nn(C(=O)c4ccccc4Cl)c3nc2c1	KB-3-1 cytotox inconclusive, SW480 rerep 4.1µM, KB-V1 MDR tox inconclusive, ELG1 repair inh 0.65µM | ELG1 FLuc counter inconclusive | ELG1 Luc conf 0.79µM | ELG1 MMS Luc 4µM | ELG1 5FU viab inactive | ELG1 MMS viab inactive | Cell viab unstim inconclusive | FLuc biochem inactive
O=C(CCN1C(=O)c2ccccc2C1=O)Nc1ccc(-c2nc3ccccc3o2)cc1	ELG1 repair inh inconclusive | ELG1 FLuc counter inactive | Cell viab unstim inconclusive | FLuc biochem inconclusive
COc1ccc(C(CNC(=O)c2cc3c(s2)CCC(C)C3)N2CCOCC2)cc1 (configuration not stated)	MCF10A rereplic inconclusive
CC(Sc1nc(N2CCOCC2)c2c(c1C#N)CC(C)(C)OC2)C(=O)Nc1ccccc1 (configuration not stated)	KB-V1 MDR tox inconclusive, ELG1 repair inh 2.9µM | ELG1 FLuc counter inactive | ELG1 Luc conf 1.8µM | ELG1 MMS Luc inactive | ELG1 5FU viab inconclusive | ELG1 MMS viab inconclusive | Cell viab unstim inactive | FLuc biochem inactive
CCCCn1c(N)c(N(CCOC)C(=O)C2CCN(c3ncnc4sc(C)c(C)c34)CC2)c(=O)[nH]c1=O	ELG1 repair inh inconclusive
CC(=O)c1cc(F)ccc1OCC(=O)Nc1ccc2c(c1)OCO2	ELG1 repair inh inconclusive | Cell viab unstim inactive
COc1ccccc1S(=O)(=O)Cc1ccc(C(=O)N2CCCC2)o1	KB-V1 MDR tox inconclusive
COc1ccc(/C=C2\Oc3ccccc3C2=O)cc1	KB-3-1 cytotox inconclusive, KB-V1 MDR tox inconclusive, ELG1 repair inh inconclusive | Cell viab unstim inactive
COC(=O)c1cc(NC(=O)CN(c2ccccc2)S(=O)(=O)N(C)C)ccc1Cl	KB-3-1 cytotox inconclusive (no result: SW480 rerep, MCF10A rereplic, ELG1 repair inh)
CNC(=O)COC(=O)c1c2c(nc3ccccc13)CCC2	KB-V1 MDR tox inconclusive
CCOc1ccc(NC(=O)CC(=O)Nc2ccc(OCC)cc2)cc1	ELG1 repair inh inconclusive
CCOC(=O)c1c(NC(=O)Cn2cc([N+](=O)[O-])cn2)sc2c1CCC2	MCF10A rereplic inconclusive, ELG1 repair inh 1.8µM | ELG1 Luc conf inactive | ELG1 MMS Luc 18µM | ELG1 5FU viab inactive | ELG1 MMS viab 7.9µM | Cell viab unstim inconclusive
CC(C)=C[C@@H]1C[C@H](C)[C@H]2CC[C@H](C)c3c(O)c(O)c(C)c1c32	MCF10A rereplic inconclusive
CC(=O)Nc1cccc(OCC(O)Cn2c(C)nc3ccccc32)c1 (configuration not stated)	KB-3-1 cytotox inconclusive, ELG1 repair inh inconclusive
COc1ccc2cc3c(N)nn(C(=O)c4ccc(F)cc4)c3nc2c1	SW480 rerep inconclusive, MCF10A rereplic inconclusive, KB-V1 MDR tox inconclusive, ELG1 repair inh 4.1µM | ELG1 Luc conf 2.5µM | ELG1 MMS Luc 4.4µM | ELG1 5FU viab inactive | ELG1 MMS viab inactive | Cell viab unstim inactive
COc1cc(-c2c(C#N)c(N)nc3c2CCCC3)ccc1O	none
OCCN1CCN(c2ncnc3ccc(Br)cc23)CC1	MCF10A rereplic inconclusive, KB-V1 MDR tox inconclusive, ELG1 repair inh 2.1µM | ELG1 Luc conf inconclusive | ELG1 MMS Luc inconclusive | ELG1 5FU viab inactive | ELG1 MMS viab inactive | Cell viab unstim inactive
Cc1ccc(-c2ccc(=O)n(C(C)C(=O)Nc3ccccc3Cl)n2)cc1C (configuration not stated)	none (no result: SW480 rerep, MCF10A rereplic, ELG1 repair inh)
